Source: PubChem BioAssay
Shown are actives, neighbours in structure and some others; about 3% of the full set was active somewhere.
TrxR1 substrate: substrates of rat thioredoxin reductase 1; O89049; purified TrxR1 substrate turnover, NADPH consumption readout; Potency, µM (highest dose often 114 µM), without a hit: at the top dose activity change, negative = substrate turnover; actives 0.01% (n = 390,000); AID 588456; also: % is scaled to controls: 0 for no effect and ±100 for the full control effect; nearly all actives have a fitted effect of over 50% in size
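Rat TrxR1, dispensed at 90 nM, was prereduced with 400 uM NADPH (final) for 5 min at ~22 deg C, then incubated with compound 15 min before 400 uM selenite. A first-read NADPH fluorescence drop versus no-compound background flagged substrates.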
Nrf2 inh: Nrf2 pathway inhibition | A549 ARE-Fluc reporter, luciferase luminescence, 18-24 h | Potency, µM (top dose mostly 46 µM), inactives show top-dose activity change, negative = inhibition, usual class: inhibitors | actives 2.1% (n = 360,000) | AID 504444; also: % is scaled to controls: 0 for no effect and ±100 for the full control effect; nearly all actives have a fitted effect of over 60% in size
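A549 ARE_Fluc cells, 5000/well, 5% FBS OPTI-MEM; compounds in dose-response, 18-24 h at 37 °C/5% CO2; CellTiter-Fluor viability read (Ex 405/Em 525), then BugLite luciferase luminescence = Nrf2 activity.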
GALK inh: inhibitors of human galactokinase. Potency, µM (doses to about 57.5 µM), without a hit: at the top dose activity change, negative = inhibition, actives largely listed as inhibitors. P51570. Purified GALK, Kinase-Glo residual ATP luminescence. actives 0.007% (n = 270,000). AID 1868; also: % is scaled to controls: 0 for no effect and ±100 for the full control effect
Target sequence (P51570 whole entry, looked up): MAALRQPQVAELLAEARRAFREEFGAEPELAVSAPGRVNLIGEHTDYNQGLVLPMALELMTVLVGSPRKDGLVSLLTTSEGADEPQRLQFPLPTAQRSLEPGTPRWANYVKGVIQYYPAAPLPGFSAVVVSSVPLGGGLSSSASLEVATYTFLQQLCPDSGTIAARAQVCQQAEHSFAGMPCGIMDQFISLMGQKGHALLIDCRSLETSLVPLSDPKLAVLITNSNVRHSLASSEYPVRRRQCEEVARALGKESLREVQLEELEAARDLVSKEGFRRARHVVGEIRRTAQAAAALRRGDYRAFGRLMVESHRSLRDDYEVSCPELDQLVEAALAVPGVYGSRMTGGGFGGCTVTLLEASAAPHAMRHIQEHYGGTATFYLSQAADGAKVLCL
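Kinase-Glo Plus luminescence measured ATP left after a 1 h room-temperature reaction. The reaction used 5 nM GALK, 100 uM galactose and 35 uM ATP at pH 8.0 (20 mM HEPES, 5 mM MgCl2, 60 mM NaCl, 1 mM DTT, 0.01% BSA).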
A549 tox: A549 cytotoxicity, counter-screen for Nrf2 inhibitors. A549 ARE-Fluc cells, CellTiter-Fluor viability, 18-24 h. Potency, µM (top dose mostly 46 µM), for the others: at the highest dose activity change, negative = cytotoxicity, actives largely listed as inhibitors. actives 0.16% (n = 390,000). AID 504648; also: % is scaled to controls: 0 for no effect and ±100 for the full control effect
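A549 ARE_Fluc cells in 5% FBS OPTI-MEM were exposed to compounds in concentration-response for 18-24 h at 37 deg C. Viability was read by CellTiter-Fluor fluorescence (Ex 405/Em 525) after 30 min, before the luciferase read.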
Nrf2 ARE act: Nrf2 pathway activation. Potency, µM (series often up to 46.1 µM), inactives show at the top dose activation, actives largely listed as activators. actives 0.31% (n = 410,000). AREc32 ARE-luciferase reporter (MCF7-derived line), luminescence, 24 h; also: % of control where 0% means no effect; nearly all actives have a fitted effect of over 65% in size
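AREc32_Fluc, 1000 cells/well, OPTI-MEM + 5% FBS, o/n 37 deg C 5% CO2; 23 nL cpd by pin tool, 24 hr; Steady-Glo 30 min RT, luminescence.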
rTrxR1 inhibitor: inhibitors of rat thioredoxin reductase 1 | Potency, µM (highest dose often 114 µM), for inactives: top-dose activity change, negative = inhibition, usual class: inhibitors | recombinant rTrxR1, NADPH fluorescence consumption, selenite substrate | actives 1% (n = 390,000); also: % is scaled to controls: 0 for no effect and ±100 for the full control effect; nearly all actives have a fitted effect of over 65% in size
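Rat TrxR1 (90 nM in the dispensed reagent) was pre-reduced with 400 uM NADPH for 5 min at room temperature, then incubated with compound for 15 min. After 400 uM selenite was added, NADPH fluorescence (Ex 340/Em 450 nm) was followed for 8 min.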
* hit, by the source's call; ! = not active in a repeat; [ ] = dose if it differs, or a comment. Calls follow the shape of the dose curve; as a rule, active = well fitted curve in the direction sought with a large enough effect; inconclusive = small, poorly fitted or top-dose-only effect, or another doubt; inactive = no such curve, though single readings can be large; an effect the other way counts as inactive or inconclusive. Potency is read from the fitted curve at half-maximal effect.

`CC(C)(C)OC(=O)NCCCC[C@H](NC(=O)c1[nH]cnc1C(=O)Nc1ccccc1)C(=O)OC(C)(C)C` gave TrxR1 substrate -16%, Nrf2 inh inconclusive, GALK inh 4%, A549 tox -19%, Nrf2 ARE act -2% and rTrxR1 inhibitor 6%.
`O=C(Nc1cccnc1)c1ccc(COc2ccccc2Br)o1` gave TrxR1 substrate 7%[57.1 µM], Nrf2 inh 6.5µM*, GALK inh 0%, A549 tox -13%, Nrf2 ARE act 0% and rTrxR1 inhibitor -13%.
For COc1ccc(OCCCC(=O)Nc2ccc(OC)c(S(=O)(=O)N3CCOCC3)c2)cc1 the results were TrxR1 substrate -9%, Nrf2 inh -14%, A549 tox 1%, Nrf2 ARE act 1% and rTrxR1 inhibitor -17%.
`CCN(CC)S(=O)(=O)c1ccc2c(c1)N(CC(=O)Nc1cccc(C(C)=O)c1)C(=O)CO2` gave TrxR1 substrate 2%, Nrf2 inh -3%, A549 tox -19%, Nrf2 ARE act 0% and rTrxR1 inhibitor 17%.
Screening COc1ccc(NC(=S)Nc2cccc([N+](=O)[O-])c2)cc1 returned TrxR1 substrate -6%, Nrf2 inh inconclusive, GALK inh 2%, A549 tox -12%, Nrf2 ARE act 4% and rTrxR1 inhibitor 18µM*.
Screening COc1ccc(C(=O)NCc2ccc3c(c2)CCN3C(=O)c2ccccc2)cc1 returned TrxR1 substrate -5%[57.1 µM], A549 tox 3%, Nrf2 ARE act 3% and rTrxR1 inhibitor -3%[57.1 µM].
`CCN(C(=O)CSc1nnc(-c2cc(OC)c(OC)c(OC)c2)o1)c1ccccc1` gave TrxR1 substrate -8%, Nrf2 inh -14%, A549 tox 2%, Nrf2 ARE act 8% and rTrxR1 inhibitor 45µM*.
CCc1c(C)sc(NC(=O)c2cc(-c3cccc(Cl)c3)on2)c1C#N was read as TrxR1 substrate -13%, Nrf2 inh -1%, A549 tox 2%, Nrf2 ARE act -1% and rTrxR1 inhibitor inconclusive.
`COCC1CCN(C(=O)c2cc(COc3cccc4cnccc34)on2)CC1` gave TrxR1 substrate 83%, Nrf2 inh inconclusive, GALK inh -4%, A549 tox -1%, Nrf2 ARE act -1% and rTrxR1 inhibitor 42%.
CCOc1c(Cl)cc(CNc2ccc(N3CCCC3)cc2)cc1OC was read as TrxR1 substrate -9%, Nrf2 inh inconclusive, GALK inh 0%, A549 tox inconclusive, Nrf2 ARE act 0% and rTrxR1 inhibitor 13µM*.
`O=C1NC(=O)/C(=C/c2ccc(N3CCOCC3)o2)N1` gave TrxR1 substrate 5%[57.1 µM], Nrf2 inh 4%, GALK inh 4%, A549 tox 1%, Nrf2 ARE act 0% and rTrxR1 inhibitor inconclusive.
Screening COc1ccc(-c2noc(CCCC(=O)NC3CCCCC3)n2)cc1 returned TrxR1 substrate 0%, Nrf2 inh 21µM*, GALK inh -1%, A549 tox -20%, Nrf2 ARE act -1% and rTrxR1 inhibitor 0%.
Cc1c(CC(=O)N2CCN(C(=O)C3COc4ccccc4O3)CC2)c(=O)oc2cc(O)cc(O)c12 (centres undefined) was read as TrxR1 substrate 99%, Nrf2 inh 5%, GALK inh -3%, A549 tox 8%, Nrf2 ARE act 2% and rTrxR1 inhibitor -26%.
Cc1cc(N2CCN(c3ccc(F)cc3)CC2)n2cnnc2n1 was read as TrxR1 substrate -3%, Nrf2 inh -14%, A549 tox 0%, Nrf2 ARE act -1% and rTrxR1 inhibitor -2%.
COc1ccc(-c2oc3ccc(N4CCOCC4)cc3c2C#CCO)cc1 was read as TrxR1 substrate 75%, Nrf2 inh 18µM*, A549 tox -9%, Nrf2 ARE act -1% and rTrxR1 inhibitor -16%.
`COc1ccc(-c2c(C3C4C=CCC(C)C4C(=O)N3Cc3ccccc3)ccc3ccccc23)cc1` (centres undefined) gave TrxR1 substrate 0%, Nrf2 inh 21µM*, A549 tox -6% and rTrxR1 inhibitor 15%.
O=C(CCN1CCCCCC1)c1ccccc1 was read as TrxR1 substrate 10%[11.4 µM], Nrf2 inh 9%, GALK inh -5%, A549 tox -3%, Nrf2 ARE act 1% and rTrxR1 inhibitor 0.89µM*.
O=C(CSCC(=O)OCn1nnc2ccccc2c1=O)Nc1ccc(Cl)cc1 was read as TrxR1 substrate 1%, Nrf2 inh 5%, GALK inh -2%, A549 tox 4%, Nrf2 ARE act 8% and rTrxR1 inhibitor 18µM*.
`COc1ccc(CC2C(=O)NC(C)C(=O)N(C)C3Cc4ccc(cc4)Oc4cc(ccc4O)CC(C(=O)NC(C)C(=O)NC(C)C(=O)N2C)N(C)C3=O)cc1` (centres undefined) gave TrxR1 substrate 13%[57.1 µM], Nrf2 inh 1.6µM*, A549 tox 2.3µM*, Nrf2 ARE act -2% and rTrxR1 inhibitor 5%[11.4 µM].
For CC(C)CCNC(=O)c1cc(-c2ccc(Br)s2)nc2ccccc12 the results were TrxR1 substrate 16%, Nrf2 inh 11%, A549 tox 7%, Nrf2 ARE act 4% and rTrxR1 inhibitor 4%.
CC(c1ccccc1)N1CCN(C(=O)CCl)CC1 (centres undefined) was read as TrxR1 substrate 3%, Nrf2 inh -9%, GALK inh 0%, A549 tox 0%, Nrf2 ARE act inconclusive and rTrxR1 inhibitor 16µM*.
`Cc1ccc(S(=O)(=O)NCC2CCCO2)cc1` (centres undefined) gave TrxR1 substrate -8%[57.1 µM], Nrf2 inh 26%, GALK inh 1%, A549 tox 11%, Nrf2 ARE act 3% and rTrxR1 inhibitor 2%[57.1 µM].
`CCOc1ccc(NC(=O)Cn2cc(C(=O)c3ccccc3)c(=O)c3cc4c(cc32)OCO4)cc1` gave TrxR1 substrate -11%, Nrf2 inh -9%, A549 tox -1%, Nrf2 ARE act 0% and rTrxR1 inhibitor -1%.
CCOC(=O)c1c(C)n(-c2ccccc2)c2ccc(OC(=O)COc3ccc(Cl)cc3)cc12 was read as TrxR1 substrate -7%, Nrf2 inh 5%, A549 tox 1%, Nrf2 ARE act 0% and rTrxR1 inhibitor -1%.
Screening CCC(=O)NC(c1ccco1)c1cc(Cl)c2cccnc2c1O (centres undefined) returned TrxR1 substrate -2%[57.1 µM], Nrf2 inh 9.2µM*!, GALK inh -1%, A549 tox inconclusive, Nrf2 ARE act 2% and rTrxR1 inhibitor -10%[57.1 µM].
For Oc1ccc(/C=N\Nc2nncc(-c3ccccc3)n2)cc1 the results were TrxR1 substrate -13%, Nrf2 inh inconclusive, GALK inh 0%, A549 tox -14%, Nrf2 ARE act 7.1µM* and rTrxR1 inhibitor -12%.
